tim10-1 inh: growth inhibitors of tim10-1 mutant yeast, primary screen, luminescence, uHTS; S. cerevisiae tim10-1 ts strain growth, BacTiter-Glo, 24 h; inhibition, % at 20 µM; 330,000 compounds, 2.2% hits; AID 463190, 2010;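 active = inhibition of at least 40%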;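 also: mutant grown at 25 °C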
tim23-1 inh: growth inhibitors of tim23-1 mutant yeast, primary screen, luminescence, uHTS; S. cerevisiae tim23-1 growth, BacTiter-Glo luminescence, 24 h; inhibition, % at 20 µM; 330,000 compounds, 1.3% hits; AID 463212, 2010;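 active = growth inhibition of the mutant yeast at or above 50%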;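 also: temperature-sensitive mutant grown at 25 °C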
TIM10 inh: growth inhibitors of isogenic TIM10 control yeast, primary screen, counter-screen for tim10-1 yeast inhibitor project, luminescence, uHTS; inhibition, % at 10 µM; 330,000 compounds, 1.4% hits; S. cerevisiae TIM10 strain growth, BacTiter-Glo luminescence, 24 h; AID 463195, 2010;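 active = inhibition of 40% or more at the single tested concentration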;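 also: wild-type TIM10 isogenic control strain grown at permissive 25 °C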
NALP1 inh: NALP1 inflammasome inhibitors in reconstituted yeast, colorimetric, S. cerevisiae, triplicate retest | 280,000 compounds, 0.61% hits | AID 2071, 2009 | inhibition, % at 10 µM | S. cerevisiae NALP1/ASC/caspase-1 growth, X-gal OD620, 72 h; in the data active = inhibition mostly above about 24%, no sharp cut-off; inactive = mostly below about 32%
SKKanGAS inh: S. pyogenes SKKanGAS growth inhibitors in kanamycin, primary screen, streptokinase expression inhibitor project, SKKanGAS strain, BacTiter-Glo luminescence | AID 1662, 2009 | 6 h | 300,000 compounds, 1.3% hits | inhibition, % at 7.5 µM;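 active = mean replicate score, as percent of positive control median, at least 50; inconclusive = mean below 50 but one replicate at or above 50; inactive = mean and every replicate below 50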;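 also: strain carries kanamycin resistance gene driven by streptokinase promoter and grows in 40 µg/ml kanamycin; loss of luminescence reflects streptokinase promoter inhibition or plain growth inhibition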
PfHsp90 set2: growth inhibition of PfHsp90-expressing yeast, primary screen, antimalarial PfHsp90 inhibitor project, S. cerevisiae, BacTiter-Glo luminescence, single point, set 2; inhibition, % at 9.4 µM; 310,000 compounds, 0.32% hits; BacTiter-Glo ATP, 48 h; yeast lacking PDR1 and PDR3 efflux regulators;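 active = every replicate shows inhibition above about 80%, whatever the replicate mean, limit read from the data; inconclusive = mean inhibition reaches the set limit but some replicate falls short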
tim23-1 confirm: tim23-1 mutant yeast growth inhibitors, confirmation, luminescence, single concentration; shares compounds with tim23-1 inh; S. cerevisiae tim23-1 growth, BacTiter-Glo luminescence, 24 h; inhibition, % at 20 µM; 4,400 compounds, 83% hits; AID 463218, 2010;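 active = inhibition above about 39% in either of two replicate wells at 20 µM, limit read from the data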;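 also: temperature-sensitive tim23-1 mutant grown at 25 °C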
Hits are given with their value; n = inactive; u = inconclusive; x = no result given. Sampled rows, rich in hits. Any-hit rate of the full collection: about 4.8%.

SMILES	tim10-1 inh	tim23-1 inh	TIM10 inh	NALP1 inh	SKKanGAS inh	PfHsp90 set2	tim23-1 confirm
Cc1cccc(OP(=O)(Nc2cccnc2)Oc2cccc(C)c2)c1	n	n	n	n	n	n	x
O=Cc1cn(Cc2c(F)cccc2Cl)nc1-c1ccccc1	n	55	n	x	n	n	40
O=Cc1cn(Cc2ccc(Br)cc2)c2ccccc12	n	59	n	n	n	n	n
CCCCCCCCc1ccc(O)cc1	n	51	n	x	x	n	40
Cc1c(OC(=O)N(C)C)ccc2c1O/C(=C\c1ccco1)C2=O	n	n	n	n	n	n	x
O=[N+]([O-])[N-][n+]1cnn(Cc2ccc(Cl)cc2)c1	n	n	n	n	n	n	x
COc1cc(/C=C/[N+](=O)[O-])ccc1OC(=O)c1cccnc1	n	85	n	n	n	109	n
C[C@]12C=CC(=O)C=C1CC[C@@H]1[C@@H]2CC[C@]2(C)C(=O)CC[C@@H]12	x	x	x	x	x	n	x
NC(N)=N/N=C/c1ccc(N(c2ccccc2)c2ccccc2)cc1	n	71	n	n	105	n	27
NS(=O)(=O)c1ccc(N=Cc2c(O)n(C3CCCCC3)c(=O)n(C3CCCCC3)c2=O)cc1	n	52	n	n	51	n	46
COP(=O)(OC)C(Nc1ccccc1)c1ccccc1 (stereo not drawn)	n	n	n	n	n	n	x
COCCCNC(=O)c1c(NC(=O)c2ccco2)n(Cc2ccccc2)c2nc3ccccc3nc12	n	n	n	n	n	n	x
COc1cc(/C=N/n2cnnc2)ccc1OC(=O)N(C)C	n	n	n	n	n	n	x
N#CC(C#N)=C(C#N)c1ccc(Nc2ccccc2)cc1	n	57	n	n	n	n	n
CC1([N+](=O)[O-])COP(=O)(Nc2ccc(Cl)cc2)OC1 (stereo not drawn)	x	x	x	x	x	n	x
N#Cc1ccccc1Cn1cc(C(=O)c2cccs2)c2ccccc21	n	61	n	n	n	n	n

Compound activity as filed in PubChem.
